Assay [1] in a line: Cell Viability - N2a (AID 540).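 For activity change, negative = cytotoxicity: plate controls were DMSO alone for no effect and tamoxifen control for full effect.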 Note: nearly all actives have a fitted effect of over 45% in size. Note: potency is the fitted concentration of half-maximal effect. To be noted: N2a mouse neuroblastoma cell viability; activity change, negative = cytotoxicity: at 92.2 µM (top of the series). An outline of the steps:
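Mouse neuroblastoma N2a cells, 1500/well, exposed to compounds 40 h at 37 °C in complete medium. Viability measured as cellular ATP by CellTiter-Glo luminescence; AC50 from Hill fits of concentration-response.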

Assay [2] in a line: Cell Viability - NIH 3T3 (AID 541).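 For activity change, negative = cytotoxicity: plate controls were DMSO alone for no effect and tamoxifen positive control for full effect.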 Note: nearly all actives have a fitted effect of over 25% in size. Note: potency is the fitted concentration of half-maximal effect. An outline of the steps:
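Mouse NIH 3T3 fibroblasts, 1000 cells/well, rested 5 hr at 37 °C, then exposed to compound for 40 hr at 37 °C in complete medium. Viability read as intracellular ATP by CellTiter-Glo luminescence; AC50 from Hill-equation fits of concentration-response data.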

A short description of assay [3]: Cell Viability - H-4-II-E (AID 543). Note: nearly all actives have a fitted effect of over 35% in size. Note: potency is the fitted concentration of half-maximal effect. An outline of the steps: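 Rat hepatoma H-4-II-E cells, 1500 per well, treated 40 h at 37 °C in complete medium. Cellular ATP read by CellTiter-Glo luminescence; AC50 from Hill fits of concentration-response.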
Assay [4] is described as follows: Cell Viability - SH-SY5Y (AID 544). Note: nearly all actives have a fitted effect of over 55% in size. Note: potency is the fitted concentration of half-maximal effect. An outline of the steps: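 SH-SY5Y human neuroblastoma cells (1500/well) incubated 5 h, then compound-treated 40 h at 37 °C in complete medium. Viability read as intracellular ATP by CellTiter-Glo luminescence after 20 min; AC50 from Hill-equation fits of qHTS concentration-response.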
A short description of assay [5]: Cell Viability - Renal Proximal Tubule (AID 545). Note: nearly all actives have a fitted effect of over 40% in size. Note: potency is the fitted concentration of half-maximal effect. An outline of the steps:
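In this qHTS format, normal rat kidney-derived proximal tubule cells in complete culture medium receive compound titrations, then sit 40 hours at 37 °C before luciferase-based ATP quantitation; potency is reported as AC50 from concentration-response curves.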

Assay [6] in a line: Cell Viability - Mesenchymal (AID 546).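 Note: cells exposed to compound for 40 hours before reading.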 Note: potency is the fitted concentration of half-maximal effect. In outline:
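AC50 values reflect the drop in intracellular ATP in a human kidney mesenchymal line derived from normal glomeruli. Treatment lasts 40 hr at 37 °C in complete medium, and the signal comes from CellTiter-Glo luminescence.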

A short description of assay [7]: Cellular Toxicity (caspase-3) HepG2 (AID 654).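 Note: cells exposed to compound for 16 hours before reading; 0% = DMSO alone and 100% = caspase signal from 100 µM tamoxifen.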 An outline of the steps: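 HepG2 cells (1500/well) were treated 16 h at 37 °C in complete medium, then caspase 3/7 activity was read by Caspase-Glo luminescence. Data were normalized to DMSO and 100 uM tamoxifen; AC50 came from Hill-equation fits of qHTS concentration-response.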
A short description of assay [8]: Cellular Toxicity (caspase-3) Jurkat (AID 655).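 Note: cells exposed to compound for 16 h at 37 °C before reading.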 An outline of the steps: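 qHTS in human Jurkat T-cell leukemia line: 16 hr compound treatment at 37 °C, caspase-3/7 activity measured by Caspase-Glo luminescence. AC50 derived from Hill equation.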
A short description of assay [9]: Cellular Toxicity (caspase-3) HUV-EC-C (AID 656). An outline of the steps: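 Concentration-dependent caspase 3/7 induction was assessed in HUV-EC-C cells exposed for 16 hours. Data scaled between DMSO and tamoxifen (100 uM) controls.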
A short description of assay [10]: Cellular Toxicity (caspase-3) SHSY5Y (AID 657). In outline: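 Readout: caspase-cleaved peptide-aminoluciferin substrate driving luciferase light in SH-SY5Y neuroblastoma cells after 16 h treatment. Response normalized to DMSO and 10 uM staurosporine controls.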
Assay [11] can be described thus: Cellular Toxicity (caspase-3) MRC-5 (AID 659).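 Note: 0% = DMSO basal and 100% = 10 µM staurosporine.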 An outline of the steps:
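Concentration-dependent caspase 3/7 activation is measured in human normal lung fibroblasts (MRC-5) following 16-hour treatment. AC50 values come from standard Hill-equation modeling of luminescence normalized to DMSO and 10 uM staurosporine.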

Assay [12] in a line: Cellular Toxicity (caspase-3) Mesangial (AID 660).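 Note: cells exposed to compound for 16 h before the caspase read.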 An outline of the steps:
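Human renal glomerular mesangial cells, 1000/well, 5 h at 37 C before 16 h compound treatment. Caspase-Glo 3/7 luminescence after 20 min; normalized to DMSO and 100 uM tamoxifen, AC50 from Hill fit.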

The nature of assay [13]: Cellular Toxicity (caspase-3) SK-N-SH (AID 661).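 Note: 0% = DMSO basal and 100% = 10 µM staurosporine.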 An outline of the steps: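 Human SK-N-SH neuroblastoma cells, 1500/well, were exposed to compounds for 16 hours at 37 °C. Caspase-Glo 3/7 luminescence was normalized to DMSO (basal) and 10 uM staurosporine (100%), and AC50 came from a Hill fit.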
Assay [14] in a line: Cellular Toxicity (caspase-3) H-4-II-E (AID 663).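 Note: cells exposed to compound for 16 hr before readout.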 An outline of the steps: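 Apoptosis induction is scored as increased luminescence from caspase 3/7 substrate cleavage in rat hepatoma H-4-II-E cells exposed to compound for 16 hr. Activity is scaled between DMSO and 100 uM tamoxifen.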
A short description of assay [15]: Cellular Toxicity (caspase-3) Hek293 (AID 664).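 Note: cells exposed to compound for 16 h at 37 °C before readout.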 The conditions noted are these: HEK293 caspase-3 activation, DMSO = 0%, 100 µM tamoxifen = 100%; at 92.2 µM (top of the series). In outline: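 HEK293 cells in complete medium treated 16 h at 37 °C, then Caspase-Glo 3/7 luminescence read after 20 min at room temperature. Normalized to DMSO and 100 uM tamoxifen; AC50 from Hill fit of concentration-response.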

A short description of assay [16]: Cellular Toxicity (caspase-3) N2a (AID 665).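 Note: compound exposure lasted 16 h at 37 °C before readout.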 An outline of the steps: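 Mouse N2a neuroblastoma cells, 1500 per well, treated 16 h at 37 °C in complete medium; caspase-3/7 activity by Caspase-Glo luminescence after 1 h. Normalized to DMSO and 10 uM staurosporine; AC50 from Hill fits.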
The nature of assay [17]: Cellular Toxicity (caspase-3) NIH 3T3 (AID 666).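 Note: 0% = DMSO basal and 100% = 100 µM tamoxifen stimulation.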 In outline: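 Mouse NIH 3T3 fibroblasts (1000/well) treated 16 h at 37 C; caspase-3/7 activity measured by Caspase-Glo 3/7 luminescence after 20 min. Normalized to DMSO and 100 uM tamoxifen; AC50 from Hill fits.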
A short description of assay [18]: Cellular Toxicity (caspase-3) Renal Proximal Tubule (AID 667).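 Note: cells exposed to compound for 16 hours at 37 °C before detection; 0% = DMSO basal and 100% = 10 µM staurosporine.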 In outline: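 Caspase-Glo 3/7 read-out, rat primary kidney proximal tubule cells. Compound exposure 16 h, 37 °C; detection after 1 h at RT. Activity scaled to DMSO and 10 uM staurosporine.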
In assay [19] the target is Mitogen-activated protein kinase 10 (Mus musculus) (UniProt Q61831). Put plainly: JNK3 AlphaScreen Assay (AID 530; active = well fitted curve in either direction with a large enough effect, not every such curve was filed as active;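 note: kinase came from lysate of stimulated human HepG2 cells; signal reports phosphorylation of biotinylated GST-cJun 1-79 at Ser73 with 10 µM ATP; % is set by controls: 0 for no effect and ±100 for the full control effect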). An outline of the steps:
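Compound titrations were preincubated 15 minutes at room temperature with substrate, antibody and pre-activated JNK3-containing HepG2 lysate. Reactions were started with 10 uM ATP and stopped with EDTA-containing bead buffer for AlphaScreen detection.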

Assay [20] addresses 3',5'-cyclic-AMP phosphodiesterase 4B (Homo sapiens) (UniProt Q07343). Put plainly: qHTS Assay for Inhibitors of PDE-IV (AID 607; active = well fitted activation curve with a large enough effect in the main read-out, with a control signal flat, not every such curve was filed as active; note: % of control where 0% means no effect). In outline:
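ACTOne HEK293 cells carry a modified cAMP-gated CNG channel and express endogenous PDE4; plated 1000 cells/well, compounds up to 22.9 uM final. Membrane-potential dye fluorescence (ex 535/em 590) was read; parental cells received 10 uM forskolin + 100 uM RO 20-1724.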

Unmarked numbers belong to inactive results. Inconclusive results are not listed. Active and inactive are the calls of the source. Unless noted, calls come from the whole dose curve; as a rule, active = well fitted curve in the direction sought with a large enough effect; inconclusive = small, poorly fitted or top-dose-only effect, or another doubt; inactive = no such curve, though single readings can be large; an effect the other way counts as inactive or inconclusive.

3',5'-cyclic-AMP phosphodiesterase 4B (Homo sapiens), sequence (Q07343 whole entry, looked up): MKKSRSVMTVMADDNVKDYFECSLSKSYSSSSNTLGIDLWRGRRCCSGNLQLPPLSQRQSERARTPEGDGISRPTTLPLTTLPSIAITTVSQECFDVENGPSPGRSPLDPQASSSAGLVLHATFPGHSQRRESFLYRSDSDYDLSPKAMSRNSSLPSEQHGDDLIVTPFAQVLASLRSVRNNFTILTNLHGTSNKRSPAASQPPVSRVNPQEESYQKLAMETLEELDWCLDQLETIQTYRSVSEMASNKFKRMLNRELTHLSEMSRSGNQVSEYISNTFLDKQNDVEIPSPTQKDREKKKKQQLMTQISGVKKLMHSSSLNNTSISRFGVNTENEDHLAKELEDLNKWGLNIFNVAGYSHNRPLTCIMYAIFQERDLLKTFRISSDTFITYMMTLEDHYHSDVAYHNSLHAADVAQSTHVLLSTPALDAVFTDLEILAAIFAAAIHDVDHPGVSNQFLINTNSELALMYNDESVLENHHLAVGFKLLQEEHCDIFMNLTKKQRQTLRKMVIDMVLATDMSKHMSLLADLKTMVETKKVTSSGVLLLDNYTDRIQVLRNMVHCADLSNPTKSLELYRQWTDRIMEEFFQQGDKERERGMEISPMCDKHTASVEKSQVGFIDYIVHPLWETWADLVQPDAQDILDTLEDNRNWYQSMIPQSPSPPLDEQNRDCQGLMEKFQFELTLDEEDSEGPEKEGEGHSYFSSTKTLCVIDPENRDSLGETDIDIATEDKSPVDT

Consider `CN(C)c1ccc2nc3ccc(=[N+](C)C)cc-3sc2c1`, for which the Potency was 2.51 µM (active) in [1]; 0.631 µM (active) in assay [2]; 7.94 µM (active) in [3]; 15.8 µM (active) in assay [4]; 31.6 µM (active) in [5]; 31.6 µM (active) in assay [6]. In addition, the result in assay [7], in assay [9], in [10], in [11], in [12] and in assay [13] was inactive. Also, the compound was classed as inactive in [14], in assay [16], in [17] and in assay [18]. The Potency entry in assay [8] is “inactive”. The caspase-3 activation in [15] is -0.51%.
Take `Nc1cc(C(Cl)=C(Cl)Cl)c(S(N)(=O)=O)cc1S(N)(=O)=O`: the Potency entry in [19] was “inactive”. The outcome in assay [20] was inactive.
For the compound `Oc1ccc(-c2nc(-c3ccc(F)cc3)c(-c3ccncc3)[nH]2)cc1`, in [20], the outcome was inactive.
`CCCc1cc(=O)[nH]c(=S)[nH]1`: the Potency result in assay [19], in assay [1], in assay [2], in assay [3], in [5] and in assay [6] was “inactive” in each case. The Potency result in assay [8] was “inactive”. The compound was called inactive in assay [20], in [7], in [9], in assay [10], in assay [11] and in [12]. The compound was classed as inactive in assay [13], in [14], in [16], in [17] and in assay [18]. Also, the caspase-3 activation in assay [15] is 1.8%.
In the case of `Nc1nc(OCc2ccccc2)c2[nH]cnc2n1`, the call in [20] was inactive.
As for `CC(=O)Nc1ccc(O)cc1`, the Potency result in assay [1], in assay [2], in [3], in assay [4], in assay [5] and in assay [6] was “inactive” in each case. Moreover, the Potency entry in [8] was “inactive”. Moreover, the call in [7], in assay [9], in assay [10], in assay [11], in assay [12] and in assay [13] was inactive. The compound was classed as inactive in [14], in assay [16], in assay [17] and in [18]. Also, the caspase-3 activation in assay [15] is -1.09%.
With `O=C(NCCO[N+](=O)[O-])c1cccnc1`, the Potency entry in [19] is “inactive”. Moreover, the compound was called inactive in assay [20].
Regarding `Nc1ccc(S(N)(=O)=O)cc1`, the Potency entry in [1], in [2], in [3], in assay [4], in assay [5] and in assay [6] was “inactive” throughout. The Potency result in [8] was “inactive”. For the same compound, the outcome in [20], in assay [7], in assay [9], in [10], in assay [11] and in assay [12] was inactive. Moreover, the outcome in assay [13], in assay [14], in assay [16], in assay [17] and in [18] was inactive. Further, the caspase-3 activation in [15] is -1.76%.
For the compound `Cc1cc(=O)oc2cc(O)ccc12`, the compound was called inactive in assay [20].
Regarding `c1ccc2[nH]c(-c3cscn3)nc2c1`, the Potency result in assay [3], in assay [4], in [5], in assay [6] and in [8] was “inactive” in each case. In addition, the result in [20], in [7], in assay [9], in assay [10], in [11] and in assay [12] was inactive. The call in [13], in assay [14], in [16] and in [18] was inactive. For the same compound, the caspase-3 activation in [15] is -8.39%.
Take `Cc1cc(O)c2c(c1)C(=O)c1cc(O)cc(O)c1C2=O`: the activity change, negative = cytotoxicity in [1] was -117% (active). In [3], the Potency is 63.1 µM (active). Besides, the Potency result in [5] and in assay [8] was “inactive” in each case. Moreover, the outcome in assay [20], in assay [7], in [9], in assay [10], in [11] and in assay [12] was inactive. The compound was called inactive in [13], in assay [14], in assay [16] and in assay [18]. Moreover, the caspase-3 activation in [15] was -8.76%.
`Cc1nc2n(c(=O)c1CCN1CCC(c3noc4cc(F)ccc34)CC1)CCCC2`: the call in [20] was inactive.
Regarding `CCOc1cc(CC(=O)N[C@@H](CC(C)C)c2ccccc2N2CCCCC2)ccc1C(=O)O`, the call in [20] was inactive.
As for `CC1(C)NC(=O)N(c2ccc([N+](=O)[O-])c(C(F)(F)F)c2)C1=O`, the call in assay [20] was inactive.

The values above are taken from PubChem BioAssay (NCATS).
